In all, about 650,000 compounds went through this assay and about 850 (0.13%) were called active. Only a selection was taken, and actives are over-represented in it overall. A number with no mark means an inactive call. Cut-off read from the data, not from the text of the source: active = normalized activity above about 1.9%; inactive = the rest.
Each compound was assayed against F-box/WD repeat-containing protein 7 (Homo sapiens) (UniProt Q969H0) (assay: FBW7 E3 ligase activators, primary screen, biochemical, AlphaScreen, human (AID 1259310;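 note: purified mutant Fbw7 with reduced substrate affinity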)). Details: AlphaScreen FBW7–phospho-cyclin E peptide binding, activator screen; at 26.1 µM; hits give high values.
F-box/WD repeat-containing protein 7 (Homo sapiens), sequence (Q969H0 whole entry, looked up): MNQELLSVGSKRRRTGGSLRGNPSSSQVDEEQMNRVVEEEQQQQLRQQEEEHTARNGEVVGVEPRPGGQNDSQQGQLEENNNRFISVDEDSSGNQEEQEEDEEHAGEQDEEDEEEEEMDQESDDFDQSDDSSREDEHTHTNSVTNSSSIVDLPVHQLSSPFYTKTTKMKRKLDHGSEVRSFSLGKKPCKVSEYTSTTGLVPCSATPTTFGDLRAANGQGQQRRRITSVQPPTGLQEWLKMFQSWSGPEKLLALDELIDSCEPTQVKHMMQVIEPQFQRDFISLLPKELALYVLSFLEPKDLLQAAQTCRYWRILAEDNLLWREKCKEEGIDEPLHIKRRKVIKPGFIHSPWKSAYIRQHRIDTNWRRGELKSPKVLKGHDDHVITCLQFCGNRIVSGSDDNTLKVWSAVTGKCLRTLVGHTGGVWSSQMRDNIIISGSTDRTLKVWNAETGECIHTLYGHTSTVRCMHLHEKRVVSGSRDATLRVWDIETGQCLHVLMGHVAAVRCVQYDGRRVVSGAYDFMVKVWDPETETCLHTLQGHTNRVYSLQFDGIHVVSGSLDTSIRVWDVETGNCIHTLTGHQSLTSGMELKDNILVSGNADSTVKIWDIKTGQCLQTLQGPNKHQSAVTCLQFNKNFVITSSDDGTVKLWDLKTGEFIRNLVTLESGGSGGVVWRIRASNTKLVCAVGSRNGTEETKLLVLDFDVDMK

SMILES	normalized activity (activation)
O=C(Cc1ccccn1)N1CCCC(c2nc(N3CCOCC3)ncc2-c2ccncc2)C1 (centres undefined)	-0.05%
Cc1ccc2nc(NC(=O)c3cc(-c4ccc(Cl)s4)nc4ccccc34)sc2c1	-0.02%
COCCn1nnnc1C(c1cc2cc(C)cc(C)c2[nH]c1=O)N1CCOCC1 (centres undefined)	2.29% (active)
Cc1ccc(N=c2scc(C)n2CCCO)cc1	-0.38%
O=C(CSC1=NS(=O)(=O)c2ccccc21)Nc1ccc(Br)cc1	-0.05%
CCCCOC(=O)c1cccc(NC(=O)CN2C(=O)c3ccccc3C2=O)c1	0.09%
COc1cccc(NC(=O)Nc2ccc(-c3cn4c(C)c(C)nnc4n3)cc2)c1	1.87% (active)
Cc1ncn(-c2ccc(Nc3cc(-c4nocc4-c4ccccn4)ccn3)cc2)n1	2.76% (active)
CN(C)C(=O)CN(C)C(=O)c1c(C(F)(F)F)nc2ccccn12	0.23%
CCOc1ccc2nc(NC(=O)c3cccc(C(=O)OC)n3)sc2c1	-0.02%
CC(C)NCCOCCOc1cccc(Br)c1	0.35%
Fc1ccc(C2CC(c3cccs3)=NN2c2nc(-c3ccccc3)cs2)cc1 (centres undefined)	-0.01%
O=C(CNC(=O)OCc1ccccc1)Oc1ccc2c(-c3ccccc3)cc(=O)oc2c1	-0.09%
Cc1cc(=O)oc2cc(OCC(=O)N/N=C/c3ccc4c(c3)OCO4)ccc12	-0.03%
O=C1NC(=O)N(c2ccc(Br)cc2)C(=O)/C1=C\C=C\c1ccco1	-0.18%
CCOC(=O)N1CCC(NC(=O)CC2C(=O)NCCN2Cc2ccoc2)CC1 (centres undefined)	0.27%
CCCCOc1ccc(/C=C/c2nc3ccccc3c(=O)n2-c2ccc(C)c(C)c2)cc1	-0.23%
CC1CCCN(S(=O)(=O)c2cccc3cccnc23)C1 (centres undefined)	-0.09%
Cc1ccc2nc(SCC(=O)Nc3ccccc3C(N)=O)[nH]c2c1	0.11%
CN(C)c1cccc(Nc2cccc(C(=O)NC3CC3)n2)c1	-0.12%
C=CCOC(=O)C1=C(C)Nc2c(c(=O)n(C)c(=O)n2C)C1c1ccc2c(c1)OCO2 (centres undefined)	0.09%
CCN(CC)C(=O)Cn1ncn2c(cc3ccsc32)c1=O	-0.03%
COCC(C)NC(=O)c1ccccc1I (centres undefined)	0.14%
Cc1ccc(C)c(C(=O)Nc2ncc(S(=O)(=O)c3ccc([N+](=O)[O-])cc3)s2)c1	-0.16%

SMILES	normalized activity (activation)
COC(=O)c1c(OCc2ccncc2)cc(=O)n2c1CCN(CCCSC)CC2	0%
Cc1cc(C(=O)N2CCC(c3[nH]ncc3-c3ccncc3)CC2)c(C)[nH]1	0.63%
CC(=O)Nc1ccc(C(=O)NNC(=O)C(C)Oc2ccc(Cl)cc2Cl)cc1 (centres undefined)	-1.25%
CC1CCCN(S(=O)(=O)c2ccc3c(c2)OCC(=O)N3)C1 (centres undefined)	0.17%
Cc1ncn(-c2ccc(Nc3cc(-c4cnn(C(C)C)c4-c4ccc(F)cc4)ccn3)cc2)n1	0.79%
COC(=O)COc1ccc(S(=O)(=O)N2CCN(c3cc(Cl)ccc3C)CC2)cc1	-0.32%
C[C@@H](c1ccccc1)n1c(=O)[nH]c2ncc(-c3ccc(C(=O)N4CCN(C)CC4)cc3)nc21	-0.33%
CCC(c1nnnn1C1CCCC1)N1CCN(C(=O)c2ccco2)CC1 (centres undefined)	-0.16%
COc1c(Cl)cc(Cl)cc1C(=O)Nc1ccccc1[N+](=O)[O-]	-0.17%
CC[N+](C)(CC)CCNC(=O)c1c(O)c2c([nH]c1=O)CCCC2	2.05% (active)
COCCNC(=O)/C(C#N)=C/c1ccc(N2CCOCC2)cc1	0.46%
COc1ccc(C2Nc3cccc4cccc(c34)N2)c(OC)c1OC	0.39%
CCCCSc1ncnc2c1c(-c1ccccc1)cn2-c1ccc(OC)cc1	-0.03%
Cc1cc(C(=O)NCc2nnc3n2CCN(Cc2ccccc2)CC3)c(C)o1	-0.06%
NC(=O)CSc1ccc2nnc(-c3ccccn3)n2n1	69.7% (active)
CCOc1ccc(NC(C)C(=O)N/N=C/c2ccccc2O)cc1 (centres undefined)	-0.35%
NNC(=O)CNC(=O)CNS(=O)(=O)c1ccc([N+](=O)[O-])cc1	1.97% (active)
c1cncc(-c2ncc(-c3ccncn3)c(-c3cccnc3)n2)c1	0.02%
COc1ccc(C(=O)NCCC(=O)NC2CCCC2)cc1OC	0.02%
Cc1c(NC(=O)c2ccc(Br)cc2)cccc1-c1nc2ccccc2o1	0.17%
C#CCN1C(=O)C(O)(CC(=O)c2ccc(OC)c([N+](=O)[O-])c2)c2ccccc21 (centres undefined)	0.12%
COc1cc(Nc2nc(-c3c(C)noc3C)nc3c2ncn3C2CCCCC2)cc(OC)c1OC	-0.17%
CC(=O)c1ccc(N2C(=O)C3C(C2=O)C2(C)c4ccccc4C3(C)c3ccccc32)cc1 (centres undefined)	-0.19%
COC(=O)CNC(=O)CNS(=O)(=O)c1ccccc1[N+](=O)[O-]	0.14%

SMILES	normalized activity (activation)
O=C(Cc1cccs1)NCCS(=O)(=O)N1CCN(c2ccccn2)CC1	0.01%
COc1ccc(SCC(=O)NNC(=S)Nc2ccccc2)cc1	2.07% (active)
O=C(NCc1nnc2n1CCN(Cc1c(F)cccc1Cl)CC2)c1ccccc1	-0.02%
O=S(=O)(NC1CCCCC1Sc1ncn[nH]1)c1ccc(Cl)cc1 (centres undefined)	0%
Cc1c(C(=O)N2CCCC2)oc2c1-c1nn(CC(=O)N3CCCC3)cc1CC2	8.41% (active)
COc1ccc(N2CCN(C(CNC(=O)C(C)C)c3ccco3)CC2)cc1 (centres undefined)	0%
COc1cc(C2CC(=O)NC3=C2C(=O)CC(C)(C)C3)cc([N+](=O)[O-])c1O (centres undefined)	-0.34%
COc1ccc(N=C2CCC(O)=C2C(C)=O)cc1	0.05%
O=C(Nc1ccc(C(=O)Nc2nccs2)cc1)c1ccc2c(c1)C(=O)N(c1ccccc1-c1ccccc1)C2=O	-0.08%
CC(=O)Nc1ccc(Nc2nc(Nc3ccc(-n4ccnc4)cc3)nc3c2ncn3-c2ccsc2)cc1	-0.15%
O=C1C2C3c4ccccc4C(c4ccccc43)C2C(=O)N1CCCCO (centres undefined)	0.04%
Cc1ccc2[nH]cc(C(=O)c3ccccc3)c(=O)c2c1	0.18%
COc1ccc(Br)cc1CN(C)Cn1cnc2ccccc21	-0.03%
COc1ccc(OC)c(NS(=O)(=O)c2ccc(NC(=O)COc3ccccc3)cc2)c1	-0.06%
CN(C)CCCNc1ncc2c(n1)c(=O)c(C#N)c1[nH]c3ccccc3c(=O)n12	-0.01%
CCN1C(=O)c2cccc3c(NC(=O)C4CCCN4S(=O)(=O)c4ccc(OC)cc4)ccc1c23 (centres undefined)	-0.03%
O=c1[nH]c(N2CCOCC2)nc2c1CN(Cc1ccccc1Cl)CC2	-0.04%
Cc1c(Cc2ccccc2)c(N2CCCCC2)n2c(nc3ccccc32)c1C#N	0.12%
O=C(CN(c1ccccc1)S(=O)(=O)c1ccccc1[N+](=O)[O-])Nc1ccc(F)cc1	0.71%
CC(=O)N(Cc1cc2cc(C)cc(C)c2[nH]c1=O)CC1CCCO1 (centres undefined)	0.12%
CCC(c1nnnn1CCC(C)C)N1CCN(c2ccccc2)CC1 (centres undefined)	0.24%
O=C(CN1C(=O)c2cccc([N+](=O)[O-])c2C1=O)OCC(=O)c1ccc(Cl)cc1	-0.01%
N/C(=N\OCc1cc2c(cc1Cl)OCO2)c1nonc1N	0.4%
COCCn1nnnc1C(c1cc2ccc(C)cc2[nH]c1=O)N1CCCC1 (centres undefined)	-0.04%

SMILES	normalized activity (activation)
CC(=O)Nc1ccc(Nc2nc(Nc3ccncn3)nc3nc[nH]c23)cc1	0.11%
CC(C)OCCCNC(=O)Nc1cccc(Cl)c1	0.02%
CSc1ncc(C(=O)Nc2ccc3c(c2)OCCO3)c(C)n1	0.15%
COc1ccc(Cl)cc1C(=O)Nc1cccc(-c2nc3cc(Cl)ccc3o2)c1C	0.2%
Cc1cc(Nc2ccc(Cl)cc2)n2c(nc3ccccc32)c1C#N	-0.02%
CCCC(c1nnnn1C(C)(C)C)N1CCN(Cc2ccccc2)CC1 (centres undefined)	0.01%
CCOc1ccc(C(=O)Nc2cc3nn(-c4ccc(C)cc4)nc3cc2C)cc1[N+](=O)[O-]	2.14% (active)
COc1cc(CNc2nccn3c(-c4ccc(F)cc4)cnc23)cc(OC)c1OC	1.85% (active)
COc1cc(Nc2nc(-c3c(C)noc3C)nc3c2ncn3-c2ccccc2)cc(OC)c1OC	14.2% (active)
COc1ccc(C2(O)CC(C(F)(F)F)=NN2C(=O)CCc2ccccc2)cc1 (centres undefined)	0.67%
CCOc1ccc2nc(N3CCC(NCCc4nc(C)c5c(n4)CCC5)CC3)nc(C)c2c1	0.33%
O=C(CCCOc1ccc(Cl)cc1Cl)N1CCCC1	0.05%
CCCc1nn(CC(=O)N(C)C)c(=O)c2cc3ccsc3n12	3.43% (active)
COc1cccc(NC(=O)Nc2cc(OC)cc(OC)c2)c1	-0.06%
CCCCNC(=O)CSc1nnc2c(n1)[nH]c1ccccc12	0.16%
CC(=O)Nc1ccc(Nc2nc(Nc3cnccn3)nc3c2ncn3-c2ccccc2)cc1	2.09% (active)
CN(C)c1ccccc1C(=O)c1ccccc1	2.06% (active)
CCn1c(N2CCC(C(=O)NC3CCCCC3)CC2)nc2ccccc21	0.16%
COCCn1nnnc1C(c1cc2cc(C)c(C)cc2[nH]c1=O)N1CCCCC1 (centres undefined)	-0.02%
CC(=O)Nc1ccc(Nc2nc(Nc3ccncn3)nc3c2ncn3-c2ccsc2)cc1	0.77%
CN1CCN(c2nc3c(c(=O)n(C)c(=O)n3C)n2CC(=O)c2ccc(Br)cc2)CC1	0.05%
COc1cccc2c1OC1(CCN(C(=O)Nc3cccc(F)c3)CC1)OC2	-0.04%
